Assay results taken from PubChem BioAssay AID1851 (National Center for Advancing Translational Sciences (NCATS), 2009).
Among all 16,000 compounds or so, about 5,100 (32%) were called active. Another 25% or so got no clear call; they are omitted. Some of the results follow. Unmarked numbers belong to inactive results. Calls come from the whole dose curve; as a rule, active = well fitted curve in the direction sought with a large enough effect; inconclusive = small, poorly fitted or top-dose-only effect, or effect the other way; inactive = no such curve, though single readings can be large or run the other way.

target: Cytochrome P450 3A4 (Homo sapiens) (UniProt P08684); assay: Cytochrome panel assay with activity outcomes; settings: recombinant CYP, pro-luciferin dealkylation, luminescence, p450-cyp3a4; series mostly up to 57.1 µM; activity, negative = inhibition: at the top concentration
Sequence (P08684 whole entry, looked up): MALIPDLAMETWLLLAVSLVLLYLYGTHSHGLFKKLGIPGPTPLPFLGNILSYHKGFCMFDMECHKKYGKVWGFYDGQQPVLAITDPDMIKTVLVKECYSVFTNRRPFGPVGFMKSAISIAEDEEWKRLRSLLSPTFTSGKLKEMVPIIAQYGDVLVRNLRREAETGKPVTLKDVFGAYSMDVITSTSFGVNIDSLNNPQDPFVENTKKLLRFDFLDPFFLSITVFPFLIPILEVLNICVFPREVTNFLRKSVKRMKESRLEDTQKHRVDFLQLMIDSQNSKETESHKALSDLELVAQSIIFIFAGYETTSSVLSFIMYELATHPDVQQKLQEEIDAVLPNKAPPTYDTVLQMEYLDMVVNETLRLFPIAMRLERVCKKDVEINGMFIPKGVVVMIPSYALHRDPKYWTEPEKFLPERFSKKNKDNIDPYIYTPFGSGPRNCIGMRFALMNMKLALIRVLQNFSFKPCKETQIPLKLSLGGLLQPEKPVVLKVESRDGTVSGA
% is set by controls: 0 for no effect and ±100 for the full control effect.

SMILES	activity, negative = inhibition	AC50
Cc1ccc(S(=O)(=O)N(C)c2cc(S(=O)(=O)N3CCC(C)CC3)c(C)cc2C)cc1		2.51 µM (active)
CCn1c(O)c(/C=C2\C=Nc3ccccc32)sc1=Nc1ccc(C)cc1	-3.41% [at 2.29 µM]	
CC(C)NC(=O)N1CCN(c2ccncc2S(=O)(=O)N2CCOCC2)CC1	-21.8% [at 2.29 µM]	
Cc1ccc(CN2C(=O)CCC2C(=O)NCc2cccnc2)cc1 (stereo not drawn)		2.24 µM (active)
COc1cc(C(=O)Oc2ccccc2/C=N/NC(=O)c2ccc(C)cc2)cc(OC)c1OC	18.9%	
Cn1nc(C(F)(F)F)c(/C=N/OCc2c(Cl)cccc2Cl)c1Cl	-24.6%	
CC(=O)NCCNc1ncnc2ccc(-c3ccoc3)cc12	-28.8%	
CC(C)n1c(N2CCN(C(=O)Nc3ccccc3)CC2)nc2ccccc21	-29.4%	
COc1cccc(NC(=O)COC(=O)c2c3c(nc4ccccc24)CCC(C)C3)c1 (stereo not drawn)		3.55 µM (active)
Cc1c(C(c2cccc([N+](=O)[O-])c2O)c2c(C)n(C)n(-c3ccccc3)c2=O)c(=O)n(-c2ccccc2)n1C	-21.7%	
COc1ccc(-c2nc(-c3cccc(C)c3)nc(N3CCN(C)CC3)c2C#N)cc1	-13.1% [at 2.29 µM]	
C=C(CC1([C@@H](NP(=O)(c2ccccc2)c2ccccc2)[C@H]2C[C@@H]2CCN(C(=O)OCC)S(=O)(=O)c2ccc(C)cc2)CC1)c1ccccc1		1.58 µM (active)
CN(C)C(=O)c1ccc(-c2cncnc2NCc2cccnc2)cc1		5.01 µM (active)
CN(C)CCN1C(=O)C(O)=C(C(=O)c2cc3ccccc3o2)C1c1ccccn1 (stereo not drawn)	-4.62%	
CN1CCN(c2ccnc(-c3ccoc3)n2)CC1	-2.76%	
COc1ccc(C(=O)NCC(c2ccc(F)cc2)N2CCOCC2)cc1S(=O)(=O)N1CCCC1 (stereo not drawn)	3.78%	
COc1ccc(/C=C(\C#N)C(N)=O)c(OC)c1		2.51 µM (active)
CC1CCOC2(O1)C(=O)N(CN1CCN(c3ccccc3F)CC1)c1ccccc12 (stereo not drawn)	-17.6%	
Cc1c(C(=O)Nc2nccs2)sc2nc(-c3cccs3)cc(C(F)(F)F)c12		14.1 µM (active)
CCCn1nc2cc(C(=O)NCCc3ccc(C)cc3)ccc2c1OCC		6.31 µM (active)
COc1cc(-c2nnc(COC(=O)c3c4c(nc5ccccc35)CCCC4)o2)cc(OC)c1OC		4.47 µM (active)

SMILES	activity, negative = inhibition	AC50
O=C(c1cc(C(F)(F)F)cc(C(F)(F)F)c1)N1CCC2(CC1)CN(c1ccccn1)C2	-15.9%	
COC(=O)c1cnn(C(=O)c2cc(OC)ccc2Br)c1N		28.2 µM (active)
CN(Cc1ccco1)c1ccnc(-c2cccc(C#N)c2)n1		12.6 µM (active)
Cc1ccc2c(c1)nnn2C1CCN(CC(=O)N2c3ccccc3CC2C)CC1 (stereo not drawn)		10 µM (active)
Cn1c(/C=N/NC(=O)c2ccccc2Br)nc2ccccc21		10 µM (active)
Cc1cccc(NC(=O)CCCN2C(=O)c3cccc4cccc(c34)C2=O)c1		2.24 µM (active)
Cc1nc2ccccn2c1C(=O)N/N=C/c1ccccc1[N+](=O)[O-]		12.6 µM (active)
Cc1cc(NC(=O)COc2ccc(Cl)cc2Cl)n(-c2ccccc2)n1	-28.2% [at 11.4 µM]	
c1ccc(SCCc2ccncc2)cc1		2.51 µM (active)
Cc1cc(SC(C)C(=O)Nc2c(C)n(C)n(-c3ccccc3)c2=O)nc2ccccc12 (stereo not drawn)		12.6 µM (active)
O=[N+]([O-])c1ccc(C=Nc2ccc(Cl)cc2Cl)s1	-29.3%	
C[C@@H](C[C@H](N)C(=O)O)C(=O)O	-6.03% [at 11.4 µM]	
COc1ccc(OCCSc2ncn[nH]2)cc1		14.1 µM (active)
COc1ccc(/C=N/NC(=O)c2cc(-c3ccc(C)cc3C)nc3ccccc23)cc1COC(C)=O	14.1% [at 0.457 µM]	
CC1(C)C2([N+](=O)[O-])CN3CC1([N+](=O)[O-])CN(C2)C31CCCC1	4.06%	
O=C(O)c1ccc(CNCc2ccccc2)cc1	-2.73% [at 11.4 µM]	
CC(C)(CO)N1CCN(C(=S)Nc2ccccc2)CC1	-8.25% [at 11.4 µM]	
Cc1cccc(CNc2cc(-c3ccc(C(=O)N(C)C)cc3)ncn2)c1		3.16 µM (active)
Cc1cc2c(s1)CCCCC(=O)N2	23.4%	
COc1ccc(C)cc1NC(=O)CN1CCN(S(=O)(=O)c2ccc(F)cc2)CC1		7.94 µM (active)
CN1CCC(n2[nH]c(-c3ccccc3)c(Cc3ccccc3)c2=O)CC1		3.98 µM (active)

SMILES	activity, negative = inhibition	AC50
Cc1cccc(CNc2ncncc2-c2ccccc2C(F)(F)F)c1		0.0794 µM (active)
O=C(Cn1cnc([N+](=O)[O-])c1)NCc1ccc(F)cc1	7.55%	
CCC(=O)NC(=S)Nc1ccc(S(=O)(=O)NC(C)=O)cc1	18.1% [at 2.29 µM]	
CCn1nccc1C(=O)Nc1nc2ccccc2n1CCN1CCCCC1	-23.3%	
CCOC(=O)c1cnc(-c2ccccc2)nc1Oc1cccc(Cl)c1	-19.3%	
O=C(Nc1ccccc1)OCc1cc(-c2ccc(Cl)cc2)on1	3.33% [at 2.29 µM]	
O=c1[nH]c(=S)c2[nH]c(=O)n(-c3ccccc3)c2[nH]1	-9.23% [at 11.4 µM]	
CC(C)=CCC1=C(OCC(=O)O)C(=O)c2ccccc2C1=O	-24.9% [at 11.4 µM]	
Cn1c(=O)c(-c2ccc(Cl)cc2)nc2cncnc21	-13.1%	
COc1ccc(NC(=O)N2CC[C@@]3(CCCN(C(=O)c4ccc(OC)cc4)C3)C2)cc1		15.8 µM (active)
N=c1nc(N)nc(N)n1-c1ccc(S(N)(=O)=O)cc1	-8.91% [at 11.4 µM]	
CN1CCN(c2ncc3nc(-c4ccccc4)c(=O)n(Cc4ccc(F)cc4)c3n2)CC1	-3.42%	
CC(=O)N(/N=C1\Sc2ccccc2C1=O)c1ccccc1	-26.1%	
O=C(O)CN(CCN(CC(=O)O)CC(=O)O)CC(=O)O.[Cu]	10.2% [at 11.4 µM]	
Cc1cccc(NC(=S)NNC(=O)c2csc3c2CCCC3)c1	-15.2% [at 2.29 µM]	
CCOC(=O)CSC1=C(C#N)C(c2sccc2C)C(C(C)=O)=C(C)N1 (stereo not drawn)	19% [at 2.29 µM]	
CN(Cc1ccco1)c1ccnc(-c2cccc(NS(C)(=O)=O)c2)n1		6.31 µM (active)
CCOC(=O)C1=C(C)NC2=C(C(=O)C(C(=O)OCC)C(c3ccc(OC)cc3)C2)C1c1ccccn1 (stereo not drawn)	-13.7% [at 2.29 µM]	
COc1ccc2[nH]cc(CCNc3ncncc3-c3c(C)noc3C)c2c1		0.794 µM (active)
O=[N+]([O-])c1ccc(S(=O)(=O)Cc2ccccc2)c2nonc12	-16.7% [at 11.4 µM]	
N#CCCn1c(=O)c(-c2ccccc2)nc2cnc(Nc3ccccc3)nc21	-28.1%	
